Test results as given in PubChem BioAssay (NCATS).
Results filed as inconclusive are left out. Calls of active or inactive are those of the source. Unless noted, the call rests on the fitted dose curve; in most records, active means well fitted curve in the direction sought with a large enough effect; inconclusive means small, poorly fitted or top-dose-only effect, or another doubt; inactive means no such curve, though single readings can be large; an effect the other way counts as inactive or inconclusive.

What was measured:
[1] = AP1 Signaling Pathway (AID 357; active means well fitted curve in either direction with a large enough effect, not every such curve was filed as active; further: on the % scale 0 is the no-effect control and ±100 the full control effect); conditions: ME-180 AP-1-bla reporter, EGF-induced, beta-lactamase ratio, 5 h; at 7.69 µM (top of the series) unless noted
In short: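 AP-1-bla ME-180 cells with beta-lactamase reporter under AP-1 response element, stimulated with EC50 EGF; compounds titrated, 5 hours at 37 degrees Celsius. CCF4 read at 460/530 nm ratio; positive and negative modulators judged by AC50.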

[2] = biological target: Cytochrome P450 1A2 (Homo sapiens) (UniProt P05177); test: p450-cyp1a2 (AID 410; calls by dose curve; further: potency means the concentration at half of the fitted maximal effect)
In short: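 Inhibition was calculated relative to 57 uM furafylline (full inhibition). The reaction used human CYP1A2 at 20nM with Luciferin-ME at its Km, 100uM, driven by an NADPH-regenerating system for 60 min at room temperature.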

[3] = NFAT Signaling Pathway (AID 444; active means well fitted curve in either direction with a large enough effect, not every such curve was filed as active;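 further: carbachol stimulus at about its EC50 of 1 µM final; on the % scale 0 is the no-effect control and ±100 the full control effect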); conditions: Jurkat NFAT-bla M1, carbachol, beta-lactamase ratio, 5 h; at 7.69 µM (top of the series) unless noted
In short: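 Read-out: CCF4 FRET ratio (460 nm/530 nm) after 1 h RT dye loading, used for %activity and AC50 from titration series. Cells: Jurkat NFAT-β-lactamase/M1 line, treated with compound plus 1 uM carbachol for 5 h, 37 °C.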

[4] = Stat Signaling Pathway (AID 446; active means well fitted curve in either direction with a large enough effect, not every such curve was filed as active;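 further: ME-180 cervical cancer cells given 40 pM IL-6 alongside compound; SIE-controlled beta-lactamase reporter measured as 460/530 nm FRET emission ratio; on the % scale 0 is the no-effect control and ±100 the full control effect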); conditions: ME-180 SIE beta-lactamase reporter, IL-6 stimulated, 5 h; at 7.69 µM (top of the series) unless noted
In short: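 Reporter line: ME-180 cervical carcinoma, SIE-beta-lactamase. Treatment: compound with 40 pM IL-6, 5 hrs, 37 C, in low-serum OPTI-MEM with 10 mM HEPES pH 7.3. Detection: 460/530 nm fluorescence.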

[5] = biological target: Glucocorticoid receptor (Homo sapiens) (UniProt P04150); test: GR-GFP Redistribution (AID 450;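 active means compounds whose dose series gives a full or clear partial fitted curve of increased nuclear translocation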; further: potency means the concentration at half of the fitted maximal effect); conditions: U2OS GR-GFP nuclear translocation, laser cytometry, 2 h
[6] = biological target: Glucocorticoid receptor (Homo sapiens) (UniProt P04150); test: GR-EFC Redistribution (AID 451; calls by dose curve; further: potency means the concentration at half of the fitted maximal effect); conditions: CHO-K1 GR-EFC translocation, beta-gal luminescence, 2 h
In short: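 Translocation of GR-ED fusion to nuclear EA restores b-gal, read by luminescence after 1 h room-temperature detection. Engineered CHO-K1 biosensor cells, 1,000/well, exposed 2 h at 37 C to titrations up to 46 uM final.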

[7] = biological target: Mitogen-activated protein kinase 10 (Mus musculus) (UniProt Q61831); test: JNK3 AlphaScreen Assay (AID 530; active means well fitted curve in either direction with a large enough effect, not every such curve was filed as active;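 further: kinase came from lysate of stimulated human HepG2 cells; signal reports phosphorylation of biotinylated GST-cJun 1-79 at Ser73 with 10 µM ATP; on the % scale 0 is the no-effect control and ±100 the full control effect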)
In short: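 Room-temperature AlphaScreen kinase assay; pre-activated HepG2 lysate as JNK3 source, biotin-GST-cJun(1-79) substrate, 10 uM ATP, compound 15 min preincubation.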

[8] = biological target: 3',5'-cyclic-AMP phosphodiesterase 4B (Homo sapiens) (UniProt Q07343); test: qHTS Assay for Inhibitors of PDE-IV (AID 607; active means well fitted activation curve with a large enough effect in the main read-out, with a control signal flat, not every such curve was filed as active; further: % of control where 0% means no effect)
In short: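 Cell-based read-out of cAMP via a modified cyclic nucleotide-gated channel and membrane potential dye (535/590 nm) in HEK293 cells expressing PDE4 endogenously. Compounds tested up to 22.9 uM final; 100 uM RO 20-1724 reference.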

[9] = biological target: Cytochrome P450 3A4 (Homo sapiens) (UniProt P08684); test: qHTS Assay for Activators of Cytochrome P450 3A4 (AID 885); further: nearly all actives have a fitted effect of over 65% in size
In short: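 Signal was normalized against complete inhibition by 57 uM ketoconazole. The reaction used 20nM CYP3A4 with 25uM Luciferin-PPXE, 10-min compound preincubation and a 60-min NADPH-supported step at RT.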

[10] = qHTS Assay for Lipid Storage Modulators (AID 1519; calls by dose curve); conditions: Drosophila S3 cells, BODIPY lipid droplet/cell ratio, laser cytometry, cells loaded with oleic acid; for activity change, negative = inhibition: at 57.5 µM (top of the series)
In short: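 Cells seeded at 5,000 per well were treated with compounds over a concentration series and loaded with oleic acid (400 uM, as added). Lipid droplet fluorescence (488 nm excitation, 500-530 nm channel) was read by laser-scanning cytometry and normalized to 20 uM Triacsin C.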

[11] = biological target: Dual specificity protein kinase CLK4 (Homo sapiens) (UniProt Q9HAZ1); test: qHTS Assay for Inhibitors of CDC-like Kinase 4 (Kinase-Glo Assay) (AID 1770); further: nearly all actives have a fitted effect of over 65% in size; further: potency means the concentration at half of the fitted maximal effect
In short: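 Luminescent ATP-depletion read-out (Kinase-Glo) after 4.5 h room-temperature reaction of Clk4 (25 nM final) with RS peptide (100 uM) and ATP (1 uM), pH 7.5 Tris buffer with MgCl2 and DTT.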

[12] = biological target: Dual specificity protein kinase CLK4 (Homo sapiens) (UniProt Q9HAZ1); test: qHTS Assay for Inhibitors of CDC-like Kinase 4 (ADP-Glo Assay) (AID 1771); further: nearly all actives have a fitted effect of over 70% in size; further: potency means the concentration at half of the fitted maximal effect
In short: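 Kinase reaction: Clk4 at 25 nM, RS repeat peptide substrate at 100 uM, ATP at 1 uM, 1 hr, room temperature. Product ADP detected as luciferase signal via ADP-Glo.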

[13] = biological target: Dual specificity protein kinase CLK4 (Homo sapiens) (UniProt Q9HAZ1); test: qHTS Assay for Inhibitors of CDC-like Kinase 4 (ADP-FP Assay) (AID 1795); further: nearly all actives have a fitted effect of over 60% in size; further: potency means the concentration at half of the fitted maximal effect
In short: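 Kinase activity was measured as ADP production using Transcreener orange tracer (4 nM) and ADP antibody (1 ug/mL) fluorescence polarization, with ADP calculated from a calibration curve. The 1 h reaction contained 6.25 nM Clk4, 1 uM ATP and 100 uM RS peptide at pH 7.5 with Mg2+.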

[14] = biological target: Ubiquitin carboxyl-terminal hydrolase 1 (Homo sapiens) (UniProt O94782); test: Inhibitors of USP1/UAF1: Pilot qHTS (AID 504865);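 further: rhodamine fluorescence freed from ubiquitin-rhodamine substrate followed over time; top concentration of the series differs between compounds; on the % scale 0 is the no-effect control and ±100 the full control effect; nearly all actives have a fitted effect of over 35% in size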
In short: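 Deubiquitinase activity followed as kinetic rhodamine fluorescence release from 150 nM Ub-Rho. 1 nM USP1/UAF1 with compound, after 15 min room-temperature preincubation, in HEPES pH 7.8 buffer containing TCEP, EDTA, BSA and Tween-20.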

[15] = Primary qHTS for small molecule stabilizers of the endoplasmic reticulum resident proteome: Secreted ER Calcium Modulated Protein (SERCaMP) assay (AID 1508630); further: on the % scale 0 is the no-effect control and ±100 the full control effect
In short: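 GLuc-SERCaMP-expressing SH-SY5Y cells, pretreated 16 h with compound, are challenged with thapsigargin to empty ER calcium stores; after 4 h, coelenterazine is added directly to the medium and luminescence is imaged.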

[16] = biological target: Lysosomal acid glucosylceramidase (Homo sapiens) (UniProt P04062); test: Glucocerebrosidase-p2 (AID 348; in the data active means potency below about 10 µM; further: potency means the concentration at half of the fitted maximal effect); conditions: purified GBA, blue fluorogenic substrate, 40 min
In short: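 Compounds titrated from 0.6 nM upwards against 0.2 nM enzyme in pH 5.9 citric acid/KH2PO4, taurocholate, tween-20; blue fluorogenic substrate 80 uM, 40 min room temperature, stopped and read Ex 365/Em 440 for AC50.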

[17] = qHTS Assay for Identification of Small Molecule Agonists for Hypoxia Response Element Signaling Pathway (AID 914; active means well fitted activation curve with a large enough effect in the signal ratio, with a control signal flat, not every such curve was filed as active; the % refers to the signal ratio; further: potency means the concentration at half of the fitted maximal effect); conditions: ME-180 (cervical carcinoma) HRE-bla reporter, beta-lactamase ratio, CoCl2, 17 h; activation: stronger effect = higher value
In short: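 qHTS titration; ME-180 HRE-bla cells; EC50 CoCl2 co-treatment, 17 h at 37 degrees Celsius; CCF4 dye, ex 405nm, em 460nm and 530nm; %Activity from ratio; AC50.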

[18] = measured here: cell count channel max response
[19] = measured here: lipid channel max response

Sequence of Ubiquitin carboxyl-terminal hydrolase 1 (Homo sapiens) (O94782 whole entry, looked up): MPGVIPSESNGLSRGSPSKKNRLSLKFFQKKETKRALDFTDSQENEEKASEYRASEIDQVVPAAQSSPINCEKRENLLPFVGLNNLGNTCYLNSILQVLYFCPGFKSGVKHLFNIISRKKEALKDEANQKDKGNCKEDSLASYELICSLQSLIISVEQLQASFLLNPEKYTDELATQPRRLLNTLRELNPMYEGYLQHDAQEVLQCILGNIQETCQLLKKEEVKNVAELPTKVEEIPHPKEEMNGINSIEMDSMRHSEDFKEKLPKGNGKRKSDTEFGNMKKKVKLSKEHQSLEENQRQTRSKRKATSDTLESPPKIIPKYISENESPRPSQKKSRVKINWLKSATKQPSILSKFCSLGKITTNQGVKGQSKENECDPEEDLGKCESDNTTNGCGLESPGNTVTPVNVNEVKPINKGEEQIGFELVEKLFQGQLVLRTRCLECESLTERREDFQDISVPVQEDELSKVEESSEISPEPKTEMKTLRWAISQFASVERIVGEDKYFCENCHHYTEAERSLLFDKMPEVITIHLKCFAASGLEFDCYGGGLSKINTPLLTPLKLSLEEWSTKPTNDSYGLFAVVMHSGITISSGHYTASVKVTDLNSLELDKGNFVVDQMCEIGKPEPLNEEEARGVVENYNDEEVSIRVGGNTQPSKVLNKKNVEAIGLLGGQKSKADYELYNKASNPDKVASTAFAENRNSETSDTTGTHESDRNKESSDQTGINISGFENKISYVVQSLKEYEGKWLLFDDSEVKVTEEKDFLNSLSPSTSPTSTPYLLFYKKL
Sequence of Lysosomal acid glucosylceramidase (Homo sapiens) (P04062 whole entry, looked up): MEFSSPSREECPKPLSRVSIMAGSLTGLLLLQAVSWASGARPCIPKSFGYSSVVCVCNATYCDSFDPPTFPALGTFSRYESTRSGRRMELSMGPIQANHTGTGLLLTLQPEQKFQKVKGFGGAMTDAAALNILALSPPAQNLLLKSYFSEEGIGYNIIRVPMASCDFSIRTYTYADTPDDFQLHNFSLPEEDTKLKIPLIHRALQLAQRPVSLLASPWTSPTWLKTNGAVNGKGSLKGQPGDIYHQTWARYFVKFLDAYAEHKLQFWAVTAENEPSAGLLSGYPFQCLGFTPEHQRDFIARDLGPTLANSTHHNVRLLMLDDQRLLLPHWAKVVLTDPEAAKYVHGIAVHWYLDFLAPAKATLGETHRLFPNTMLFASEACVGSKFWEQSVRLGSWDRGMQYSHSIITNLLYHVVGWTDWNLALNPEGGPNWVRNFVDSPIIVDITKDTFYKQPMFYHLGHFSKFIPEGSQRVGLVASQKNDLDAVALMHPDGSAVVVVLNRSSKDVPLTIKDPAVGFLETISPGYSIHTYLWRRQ
Sequence of Dual specificity protein kinase CLK4 (Homo sapiens) (Q9HAZ1 whole entry, looked up): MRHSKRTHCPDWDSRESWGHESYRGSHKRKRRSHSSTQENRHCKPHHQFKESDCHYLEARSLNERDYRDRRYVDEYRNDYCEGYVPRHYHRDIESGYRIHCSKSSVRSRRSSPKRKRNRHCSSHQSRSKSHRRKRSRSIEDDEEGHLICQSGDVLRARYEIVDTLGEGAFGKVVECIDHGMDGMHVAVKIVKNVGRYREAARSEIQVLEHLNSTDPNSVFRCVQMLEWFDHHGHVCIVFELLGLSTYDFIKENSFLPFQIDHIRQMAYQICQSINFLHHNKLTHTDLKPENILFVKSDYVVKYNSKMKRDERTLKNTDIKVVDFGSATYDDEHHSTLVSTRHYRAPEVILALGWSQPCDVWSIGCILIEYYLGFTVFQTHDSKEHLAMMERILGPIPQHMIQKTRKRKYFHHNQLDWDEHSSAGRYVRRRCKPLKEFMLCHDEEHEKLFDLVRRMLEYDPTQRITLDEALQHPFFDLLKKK
Sequence of Cytochrome P450 3A4 (Homo sapiens) (P08684 whole entry, looked up): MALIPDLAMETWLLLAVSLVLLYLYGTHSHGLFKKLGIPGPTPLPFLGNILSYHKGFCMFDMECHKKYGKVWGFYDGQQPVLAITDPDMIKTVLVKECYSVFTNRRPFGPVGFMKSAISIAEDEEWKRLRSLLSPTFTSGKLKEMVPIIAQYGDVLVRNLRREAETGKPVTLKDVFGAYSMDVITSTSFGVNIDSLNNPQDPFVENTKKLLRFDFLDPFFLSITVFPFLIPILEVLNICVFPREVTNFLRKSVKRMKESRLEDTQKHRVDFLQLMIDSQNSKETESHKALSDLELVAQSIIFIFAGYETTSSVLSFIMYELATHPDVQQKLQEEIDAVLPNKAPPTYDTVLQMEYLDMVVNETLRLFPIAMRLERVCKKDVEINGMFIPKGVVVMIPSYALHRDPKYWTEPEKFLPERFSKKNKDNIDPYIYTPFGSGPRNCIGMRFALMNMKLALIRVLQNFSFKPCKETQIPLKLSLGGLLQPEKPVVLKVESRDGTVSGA
Sequence of Glucocorticoid receptor (Homo sapiens) (P04150 whole entry, looked up, the tested form may be a part): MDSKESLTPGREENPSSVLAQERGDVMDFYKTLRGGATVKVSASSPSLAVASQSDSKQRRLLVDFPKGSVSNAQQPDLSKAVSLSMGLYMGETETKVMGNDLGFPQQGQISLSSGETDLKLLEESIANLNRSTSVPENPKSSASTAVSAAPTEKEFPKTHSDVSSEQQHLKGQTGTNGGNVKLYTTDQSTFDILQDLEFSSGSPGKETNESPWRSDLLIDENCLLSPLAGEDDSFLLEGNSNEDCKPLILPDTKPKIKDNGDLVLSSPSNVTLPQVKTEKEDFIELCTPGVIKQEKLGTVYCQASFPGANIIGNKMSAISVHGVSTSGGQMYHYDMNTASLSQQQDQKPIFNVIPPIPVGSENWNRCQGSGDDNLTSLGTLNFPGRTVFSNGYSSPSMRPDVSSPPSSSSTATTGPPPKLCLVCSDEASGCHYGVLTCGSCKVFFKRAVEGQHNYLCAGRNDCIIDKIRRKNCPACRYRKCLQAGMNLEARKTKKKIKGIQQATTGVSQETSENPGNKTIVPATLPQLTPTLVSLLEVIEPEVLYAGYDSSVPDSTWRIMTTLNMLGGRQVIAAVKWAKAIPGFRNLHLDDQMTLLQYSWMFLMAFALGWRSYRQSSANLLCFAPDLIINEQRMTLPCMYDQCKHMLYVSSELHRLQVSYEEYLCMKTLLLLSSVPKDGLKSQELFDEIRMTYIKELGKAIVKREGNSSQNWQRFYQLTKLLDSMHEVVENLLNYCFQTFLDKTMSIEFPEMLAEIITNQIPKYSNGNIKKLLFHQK
Sequence of 3',5'-cyclic-AMP phosphodiesterase 4B (Homo sapiens) (Q07343 whole entry, looked up): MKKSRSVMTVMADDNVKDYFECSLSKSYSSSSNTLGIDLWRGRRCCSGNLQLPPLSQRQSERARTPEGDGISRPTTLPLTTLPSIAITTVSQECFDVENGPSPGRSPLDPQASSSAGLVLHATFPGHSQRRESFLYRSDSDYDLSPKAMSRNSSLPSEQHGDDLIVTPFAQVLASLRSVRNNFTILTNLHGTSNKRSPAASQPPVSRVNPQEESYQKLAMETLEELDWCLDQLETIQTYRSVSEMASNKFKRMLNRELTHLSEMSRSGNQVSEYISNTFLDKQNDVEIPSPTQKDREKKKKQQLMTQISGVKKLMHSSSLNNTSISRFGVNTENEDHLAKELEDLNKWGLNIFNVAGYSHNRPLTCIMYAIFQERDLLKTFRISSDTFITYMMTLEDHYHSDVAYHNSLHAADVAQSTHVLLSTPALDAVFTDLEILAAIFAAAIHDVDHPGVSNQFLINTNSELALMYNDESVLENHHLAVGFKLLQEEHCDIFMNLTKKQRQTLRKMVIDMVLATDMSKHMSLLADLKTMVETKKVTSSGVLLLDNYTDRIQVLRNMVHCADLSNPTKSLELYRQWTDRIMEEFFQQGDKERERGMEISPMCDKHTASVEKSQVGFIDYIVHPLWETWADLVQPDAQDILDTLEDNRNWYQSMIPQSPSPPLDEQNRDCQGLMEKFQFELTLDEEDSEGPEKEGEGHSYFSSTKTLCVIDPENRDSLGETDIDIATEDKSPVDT
Sequence of Cytochrome P450 1A2 (Homo sapiens) (P05177 whole entry, looked up): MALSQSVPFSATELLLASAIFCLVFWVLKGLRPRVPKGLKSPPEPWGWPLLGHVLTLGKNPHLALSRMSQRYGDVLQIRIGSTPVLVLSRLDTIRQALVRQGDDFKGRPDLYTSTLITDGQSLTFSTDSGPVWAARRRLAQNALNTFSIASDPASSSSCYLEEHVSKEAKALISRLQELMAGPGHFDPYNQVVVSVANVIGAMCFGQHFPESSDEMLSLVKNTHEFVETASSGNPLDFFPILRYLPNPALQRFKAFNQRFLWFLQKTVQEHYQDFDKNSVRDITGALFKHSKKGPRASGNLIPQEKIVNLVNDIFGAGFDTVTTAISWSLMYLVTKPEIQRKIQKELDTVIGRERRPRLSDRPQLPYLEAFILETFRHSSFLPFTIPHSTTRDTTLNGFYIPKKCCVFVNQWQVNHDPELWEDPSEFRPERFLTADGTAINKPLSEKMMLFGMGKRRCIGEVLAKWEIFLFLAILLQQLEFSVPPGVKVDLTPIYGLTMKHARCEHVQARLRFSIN

CC(=O)NCCNc1ncncc1-c1ccc(N(C)C)cc1
25.7%: max response [10, 18]
inactive: activity change, negative = inhibition [1] -11.6% | activity change, negative = inhibition [3] 9.49% | activity, negative = inhibition [4] 9.91% | Potency [5] > 46 µM | Potency [6] > 46 µM | outcome [7] | Potency [8] | Potency [9] | activity change, negative = inhibition [10] -9.91% | Potency [11] | Potency [12] | Potency [13] | Potency [14] | Potency [15]
active: Potency [2] 6.31 µM
8.09%: max response [10, 19]

CN1CCN(c2ncc3nc(-c4ccc(Cl)cc4)c(=O)n(-c4ccccc4)c3n2)CC1
inactive: Potency [16] > 11.4 µM | Potency [5] > 9.22 µM | Potency [6] > 46 µM | Potency [8] | activity change, negative = inhibition [10] 4.1% | Potency [11] | Potency [12] | Potency [13] | Potency [14] | Potency [15]
13.9%: max response [10, 18]
16.4%: max response [10, 19]

COc1ncc2nc(-c3ccccc3)c(=O)n(C)c2n1
inactive: activity change, negative = inhibition [1] -19.1% | activity change, negative = inhibition [3] 11.3% | activity, negative = inhibition [4] -14.9% | Potency [5] > 9.22 µM | Potency [6] > 46 µM | outcome [7] | Potency [8] | activity change, negative = inhibition [10] 6.24% | Potency [11] | Potency [12] | Potency [13] | Potency [14] | Potency [15]
20%: max response [10, 18]
active: Potency [2] 1.58 µM
24.3%: max response [10, 19]

COCCNc1ncnc2ccc(-c3ccccc3C)cc12
-19.3%: max response [10, 19]
-10.5%: max response [10, 18]
inactive: activity change, negative = inhibition [1] -10.5% | activity change, negative = inhibition [3] 10.4% | activity, negative = inhibition [4] -16.2% | Potency [5] > 46 µM | Potency [6] > 46 µM | outcome [7] | activity change, negative = inhibition [10] -6.26% | Potency [14] | Potency [15]
active: Potency [11] 14.1 µM | Potency [12] 8.91 µM | Potency [13] 11.2 µM

Cn1cc(-c2nc3cnc(N4CCNCC4)nc3n(CCC#N)c2=O)c2ccccc21
inactive: activity change, negative = inhibition [1] 14.5% | activity change, negative = inhibition [3] 1.75% | Potency [5] > 9.22 µM | Potency [6] > 46 µM | outcome [7] | Potency [8] | activity change, negative = inhibition [10] 1.65% | Potency [11] | Potency [12] | Potency [13] | Potency [14] | Potency [15]
active: Potency [17] 3.16 µM
-3.78%: max response [10, 18]
-5%: max response [10, 19]

O=c1c(-c2cccs2)nc2cnc(N3CCOCC3)nc2n1-c1ccccc1
-6.13%: max response [10, 19]
active: Potency [2] 5.01 µM
13.7%: max response [10, 18]
inactive: Potency [16] > 11.4 µM | activity change, negative = inhibition [1] 25.6% | activity change, negative = inhibition [3] 2.23% | Potency [5] > 9.22 µM | Potency [6] > 46 µM | Potency [9] | activity change, negative = inhibition [10] -15.1% | Potency [11] | Potency [13] | Potency [15]

O=c1cnc2cnc(Nc3ccccc3)nc2n1Cc1cccs1
active: Potency [2] 1 µM | Potency [11] 1.41 µM
inactive: Potency [16] > 11.4 µM | Potency [5] > 9.22 µM | Potency [6] > 46 µM | outcome [7] | Potency [9] | activity change, negative = inhibition [10] 1.01% | Potency [14] | Potency [15]
12.8%: max response [10, 18]
12.5%: max response [10, 19]
